A selection: hits, their analogues and other compounds. The true share with any hit is near 1.2%.
GLA spleen mod: inhibitors or activators of human alpha-galactosidase in spleen homogenate | Potency, µM (doses to about 80 µM), for the others: at the top dose activity change, negative = inhibition, actives largely listed as inhibitors | 0.008% of 240,000 active | human spleen homogenate, 4MU-alpha-Gal fluorescence, 40 min;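 note: potency is the fitted concentration of half-maximal effect; 0% = enzyme with vehicle and -100% = no enzyme basal signal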
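qHTS titration in buffer at pH 5.0. Alpha-galactosidase activity in spleen homogenate was measured via 4-methylumbelliferone release from 1 mM fluorogenic substrate after 40 min at 37C and a pH 10 stop. AC50 came from Hill fits of control-normalized data.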
GLA inh pH 4.5: inhibitors of human alpha-galactosidase A at pH 4.5; P06280; purified enzyme, 4-MU-alpha-Gal fluorescence, pH 4.5; activity change, negative = inhibition, % at 105 µM; 230,000 tested, under 10 active;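 note: 0% = full activity with enzyme and -100% = basal without enzyme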
Target sequence (P06280 whole entry, looked up): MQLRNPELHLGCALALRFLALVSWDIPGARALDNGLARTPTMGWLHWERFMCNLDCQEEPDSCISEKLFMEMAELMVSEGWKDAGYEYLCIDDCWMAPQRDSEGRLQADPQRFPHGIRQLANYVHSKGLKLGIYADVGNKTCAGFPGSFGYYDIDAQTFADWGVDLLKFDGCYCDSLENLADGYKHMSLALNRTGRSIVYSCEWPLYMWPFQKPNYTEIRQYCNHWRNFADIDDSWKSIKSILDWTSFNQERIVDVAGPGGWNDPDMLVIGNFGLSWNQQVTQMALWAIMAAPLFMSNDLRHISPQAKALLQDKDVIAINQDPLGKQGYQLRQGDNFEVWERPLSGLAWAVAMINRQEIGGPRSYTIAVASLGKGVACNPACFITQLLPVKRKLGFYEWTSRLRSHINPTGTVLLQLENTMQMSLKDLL
HttQ103 aggreg: mutant huntingtin aggregation inhibition | PC12 HttQ103-GFP aggregates, Acumen cytometry, 40 h | Potency, µM (top dose mostly 46.1 µM), for inactives: at the highest dose activity change, negative = inhibition, most hits filed as inhibitors | 1.1% of 220,000 active; note: potency is the fitted concentration of half-maximal effect; % is set by controls: 0 for no effect and ±100 for the full control effect; nearly all actives have a fitted effect of over 60% in size
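Read-out: GFP aggregate count by laser scanning cytometer (488 nm excitation, 500-530 nm emission, 1–25 µm objects >6 SD above background). Cells: PC12, inducible HTTex1-Q103-GFP, 100 nM tebufenozide; compounds titrated.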
PKM2 act: increases activity of human pyruvate kinase M2 | P14618 | purified PKM2, Kinase-Glo ATP luminescence, activation; response scale: 0% is enzyme alone, no compound | Potency, µM (titrated, usually from 57.5 µM), without a hit: at the highest dose activation, hits mostly activators | 0.34% of 260,000 active; note: potency is the fitted concentration of half-maximal effect; % is set by controls: 0 for no effect and ±100 for the full control effect; nearly all actives have a fitted effect of over 55% in size
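Kinase-Glo luminescence reports ATP generated from ADP (0.1 mM) and PEP (0.5 mM) by purified hPK-M2 after 1 h at room temperature, pH 7.2 imidazole buffer; intermediate enzyme activity allows detecting inhibitors and activators.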
HTT ATP protect: protects HTT-Q103 PC12 cells, measured by ATP. PC12 HTT-Q103 induced, cytoprotection, ATP luminescence, 40 h. Potency, µM (series often up to 56.4 µM), for inactives: cytoprotection (ATP increase), most hits filed as activators. 0.14% of 230,000 active; note: potency is the fitted concentration of half-maximal effect; % of control where 0% means no effect; nearly all actives have a fitted effect of over 45% in size
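Rat PC12, Q103 Htt exon1-GFP fusion, ecdysone promoter; tebufenozide inducer 100 nM final; compound titration; qHTS, 1500 cells/well; ATPlite luminescent read.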
Numbers without * were called inactive; [ ] = remark or other dose. Calls come from the whole dose curve; as a rule, active = well fitted curve in the direction sought with a large enough effect; inconclusive = small, poorly fitted or top-dose-only effect, or another doubt; inactive = no such curve, though single readings can be large; an effect the other way counts as inactive or inconclusive.

CCn1cc(C(=O)NCc2ccco2)c2cc(OC)c(OC)cc2c1=O was read as GLA spleen mod 2%, GLA inh pH 4.5 1, HttQ103 aggreg -6%, PKM2 act -3% and HTT ATP protect -15%[1.9 µM].
Screening O=C(Cc1ccccc1)Nc1cccc(N2C(=O)C=CC2=O)c1 returned GLA spleen mod 1%, GLA inh pH 4.5 -3, HttQ103 aggreg inconclusive, PKM2 act 2.8µM* and HTT ATP protect 14%[0.074 µM].
COc1cc(NC(=O)c2cc3nc(C)cc(C)n3n2)c(OC)cc1Cl was read as GLA spleen mod 6%, GLA inh pH 4.5 -19, PKM2 act 1% and HTT ATP protect 14µM*.
`CSCC[C@H](NC(=O)[C@H](CC(C)C)NC(=O)CNC(=O)[C@H](Cc1ccc(O)cc1)NC(=O)[C@H](Cc1ccccc1)NC(=O)[C@H](CCCCN)NC(=O)[C@H](CC(N)=O)NC(=O)[C@@H]1CCCN1C(=O)[C@H](CC(=O)O)NC(=O)[C@H](C)NC(=O)[C@@H]1CCC(=O)N1)C(N)=O` gave GLA spleen mod -8%.
`COc1cc([C@H](O)CO)ccc1O` gave HTT ATP protect 5%[1.9 µM].
For Cn1c(=O)c(-c2ccccc2)nc2cnc(N3CCOCC3)nc21 the results were GLA spleen mod inconclusive and HTT ATP protect -28%.
Screening CCN1C(=O)c2cccc3c(S(=O)(=O)Nc4ccncc4)ccc1c23 returned GLA spleen mod -4%, GLA inh pH 4.5 -11, HttQ103 aggreg 11%[9.22 µM], PKM2 act 1% and HTT ATP protect -14%.
`O=C(NC(NC(=S)Nc1ccc(F)c([N+](=O)[O-])c1)C(Cl)(Cl)Cl)C(c1ccccc1)c1ccccc1` (configuration not stated) gave GLA spleen mod -7%.
For COc1ccccc1C1CC(=O)Oc2cc3c(cc21)OCO3 (configuration not stated) the results were GLA spleen mod 0%[119 µM], GLA inh pH 4.5 -9 and HTT ATP protect -21%.
COc1ccc(C2C=C3CNS(=O)(=O)C3CC2OC(=O)c2ccc(Cl)cc2)cc1 (configuration not stated) was read as GLA spleen mod 4%.
For COC(=O)C/C=C\[C@@H](C)[C@@H](/C=N\O[C@@H]1O[C@H](COC(C)=O)[C@H](OC(C)=O)[C@H](OC(C)=O)[C@H]1OC(C)=O)OC the results were GLA spleen mod 4%[17.5 µM] and HTT ATP protect inconclusive.
NC(N)=NC[C@@H]1CCCCCCN1 was read as HTT ATP protect -11%[10 µM].
`Cc1ccc2nc(C3CCN(S(=O)(=O)c4ccc5ccccc5c4)CC3)[nH]c2c1` gave GLA spleen mod -1%, GLA inh pH 4.5 -9, HttQ103 aggreg 18µM*, PKM2 act -13% and HTT ATP protect -77%.
Screening COC(=O)c1cc(C(=O)c2ccc(C(C)(C)C)cc2)c[nH]1 returned GLA spleen mod -6%, GLA inh pH 4.5 -7, HttQ103 aggreg -16%[9.22 µM], PKM2 act 1% and HTT ATP protect -34%[1.9 µM].
Screening OB(O)O returned GLA spleen mod 2%, HttQ103 aggreg 1% and HTT ATP protect 3%.
For CCOc1ccc(Nc2nc(NCC3CCCO3)c3ccccc3n2)cc1 (configuration not stated) the results were GLA spleen mod inconclusive, GLA inh pH 4.5 -9, HttQ103 aggreg 14µM*, PKM2 act 2% and HTT ATP protect -35%.
O=C(Nc1ccc(F)cc1)c1cc(S(=O)(=O)N2CCCCC2)cs1 was read as GLA spleen mod -8%, GLA inh pH 4.5 -4, HttQ103 aggreg 10µM*, PKM2 act -2% and HTT ATP protect -9%.
COc1ccc2c(c1)c1ncn(Cc3ccco3)c(=O)c1n2C was read as GLA spleen mod inconclusive, GLA inh pH 4.5 15, HttQ103 aggreg 10µM*, PKM2 act 1.3µM* and HTT ATP protect -29%.
`Cc1ccc(C)c(C(=O)N(Cc2nc(-c3ccc(Cl)cc3)no2)C(C)C)c1` gave GLA spleen mod -9%, GLA inh pH 4.5 -13, HttQ103 aggreg 22µM*, PKM2 act -5% and HTT ATP protect -1%.
Screening Cc1ccc(S(=O)(=O)N2CCN(C(=O)COC(=O)COc3ccccc3)CC2)cc1 returned GLA spleen mod 1%, GLA inh pH 4.5 4, HttQ103 aggreg -4%, PKM2 act 3% and HTT ATP protect -22%.
CC(C)(C)C(=O)Nc1ccc(-c2nnc3n2CCCCC3)cc1 was read as PKM2 act 4%.
Screening COc1cccc([C@@H]2Oc3ccc(OC)cc3C[C@H]2OC(=O)N[C@H]2CCCc3ccccc32)c1 returned GLA spleen mod 1%, GLA inh pH 4.5 -3 and HTT ATP protect 11%.
For CC(=O)CSc1nc(N)c(C#N)c(-c2cccs2)c1C#N the results were GLA spleen mod 4%, GLA inh pH 4.5 0, HttQ103 aggreg 14µM*, PKM2 act 3% and HTT ATP protect 24%.
`O=C(c1csnn1)N1CCC2(CC1)CCN(c1ncccn1)CC2` gave GLA spleen mod -4% and HTT ATP protect -5%.
For COc1ccc(F)cc1C(=O)C1CCCN(Cc2ccc(Oc3ncccn3)cc2)C1 (configuration not stated) the results were GLA spleen mod -5%, GLA inh pH 4.5 0, HttQ103 aggreg 8%[9.22 µM], PKM2 act 2% and HTT ATP protect 19%[10 µM].
Screening COCc1cc(C)nc(OCC(=O)N/N=C/c2ccccc2O)c1C#N returned GLA spleen mod -17%, GLA inh pH 4.5 0, HttQ103 aggreg 11µM*, PKM2 act 1% and HTT ATP protect -102%.
For CCc1ccc2c(c1)C1(NN=C(c3ccc(C)cc3)S1)C(=O)N2 (configuration not stated) the results were GLA spleen mod 9%, GLA inh pH 4.5 -9, HttQ103 aggreg 22µM*, PKM2 act -6% and HTT ATP protect 15%[10 µM].
`O=c1nc2n(c3sc4c(c13)CCC4)Cc1ccccc1-2` gave HTT ATP protect -14%[10 µM].
CC(=O)c1c(C)[nH]c(C(=O)OCCCCN2C(=O)c3ccccc3C2=O)c1C was read as GLA spleen mod 2%, GLA inh pH 4.5 -14, HttQ103 aggreg 2.8µM*, PKM2 act 0% and HTT ATP protect -36%.
Screening Oc1cccc(Nc2nc(O)c(/C=C3\C=Nc4ccccc43)s2)c1 returned GLA spleen mod -20%, GLA inh pH 4.5 -25, HttQ103 aggreg -11%[9.22 µM], PKM2 act 9% and HTT ATP protect -13%[10 µM].
For CC(C(=O)NCCC1=CCCCC1)N1C(=O)c2ccccc2C1=O (configuration not stated) the results were GLA spleen mod -11%, GLA inh pH 4.5 -8, HttQ103 aggreg 5.6µM*, PKM2 act -18% and HTT ATP protect -61%[10 µM].
For COc1ccc(CN(CCC(c2ccccc2)C2CCOC(C)(C)C2)C(C)=O)cc1 (configuration not stated) the results were GLA spleen mod 2%, GLA inh pH 4.5 -6, HttQ103 aggreg 13µM*, PKM2 act -11% and HTT ATP protect -14%[10 µM].
O=C(COC(=O)c1ccc2c(=O)n3c(nc2c1)CCC3)NC1CCS(=O)(=O)C1 (configuration not stated) was read as GLA spleen mod 22%, GLA inh pH 4.5 3, HttQ103 aggreg 0.0063µM*, PKM2 act -2% and HTT ATP protect -24%.
CC1(C)CC(=O)C2=C(C1)O[C@@]1(CCCCN3C(=O)c4ccccc4C3=O)Cc3cc(C#N)ccc3C2O1 was read as PKM2 act -13%[11.5 µM].

Screening results deposited in PubChem BioAssay by National Center for Advancing Translational Sciences (NCATS).
